# Source: PubChem BioAssay AID651871 (Sanford-Burnham Center for Chemical Genomics, 2012)
# “And” between values parts separate entries of the source, which are not always exact repeats. Identical values can stand only once.
# Test system: HL-1
# Assay: protection of cardiomyocytes from stress damage, SAR follow-up, cell-based, panel, H9c2 and HL-1, ATP luminescence, set 2 (AID 651871);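 further: cells exposed to stressor for 2 h before ATP readout; reference of the scale not given here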
# Conditions: H9c2/HL-1 cardiomyocytes, 2-deoxyglucose stress, with 2-deoxyglucose
# [1] = run 11, at 79 µM (top of the series)
SMILES,activity (protection/inhibition) [1],"activity (protection/inhibition) (run 11, at 19.8 µM (top of the series)) [%]"
CCOC(=O)c1cccc(NC(=O)CNC(=O)c2cc(-c3cc(OC)c(OC)c(OC)c3)nc3ccccc23)c1,66.5%,
COc1ccc2nc(-c3cc(OC)c(OC)c(OC)c3)cc(C(=O)NCC(=O)Nc3ccc(C(C)=O)cc3)c2c1,89%,
COc1ccc2c(c1OC)C(=O)N1c3ccccc3C(=O)N(Cc3cccc(Cl)c3Cl)C21 (centres undefined),42.6% and -9.56%,40
